# Experimental data published in publication PMC8384837, “Expanding the binding specificity for RNA recognition by a PUF domain”.
# What was measured:
# Experiment in all cases: yeast three-hybrid, YBZ-1, SC-Leu-His + 0.5 mM 3-AT, 4 days
# Conditions in all cases: tags: N-Gal4 AD-HA kept; label: inside an RPR1-promoter hybrid RNA with tandem MS2 sites; ssRNA
# [1] = target: PUM1 PUF domain R4-WGT (Homo sapiens, UniProt Q14671 828-1176, N971W;H972G;Q975T)
# Procedure, shortened: (§1)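 Pumilio-1 PUF domain libraries, randomized at the three base-contacting residues of each repeat, were co-expressed with matching RNA elements from a centromeric plasmid in strain YBZ-1, which carries a LexA–MS2 coat fusion and a HIS3 reporter. Transformants grew for four days on SC-Leu (input) or on SC-Leu-His + 0.5 mM 3-AT (selection), and the repeat regions were PCR-amplified and Illumina-sequenced. The interaction score is the log change in variant frequency from input to selection. That logarithm is base 2, with a pseudocount of 1 where a variant was absent.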
# [2] = target: PUM1 PUF domain R4-NRV (Homo sapiens, UniProt Q14671 828-1176, H972R;Q975V)
# Procedure, shortened: as §1
# [3] = target: PUM1 PUF domain R4-WGR (Homo sapiens, UniProt Q14671 828-1176, N971W;H972G;Q975R)
# Procedure, shortened: as §1
# [4] = target: PUM1 PUF domain R3-GFL (Homo sapiens, UniProt Q14671 828-1176, C935G;R936F;Q939L)
# Procedure, shortened: as §1
# [5] = target: PUM1 PUF domain R3-SRL (Homo sapiens, UniProt Q14671 828-1176, C935S;Q939L)
# Procedure, shortened: as §1
# [6] = target: PUM1 PUF domain R1-QVR (Homo sapiens, UniProt Q14671 828-1176, S863Q;R864V;Q867R)
# Procedure, shortened: as §1
# [7] = target: PUM1 PUF domain R5-QVI (Homo sapiens, UniProt Q14671 828-1176, C1007Q;R1008V;Q1011I)
# Procedure, shortened: as §1
# [8] = target: PUM1 PUF domain R5-RMC (Homo sapiens, UniProt Q14671 828-1176, C1007R;R1008M;Q1011C)
# Procedure, shortened: as §1
# [9] = target: PUM1 PUF domain R5-PRD (Homo sapiens, UniProt Q14671 828-1176, C1007P;Q1011D)
# Procedure, shortened: as §1
# [10] = target: PUM1 PUF domain R5-TAR (Homo sapiens, UniProt Q14671 828-1176, C1007T;R1008A;Q1011R)
# Procedure, shortened: as §1
# [11] = target: PUM1 PUF domain R5-RND (Homo sapiens, UniProt Q14671 828-1176, C1007R;R1008N;Q1011D)
# Procedure, shortened: as §1
# [12] = target: PUM1 PUF domain R5-RAK (Homo sapiens, UniProt Q14671 828-1176, C1007R;R1008A;Q1011K)
# Procedure, shortened: as §1
# [13] = target: PUM1 PUF domain R2-AWY (Homo sapiens, UniProt Q14671 828-1176, N899A;Y900W;Q903Y)
# Procedure, shortened: as §1
# [14] = target: PUM1 PUF domain R1-NKR (Homo sapiens, UniProt Q14671 828-1176, S863N;R864K;Q867R)
# Procedure, shortened: as §1
sequence,measurement,setting,value
GGCUAGAACUAGUGGAUCCCCCGGCGCCCGGCGGCUCGAGCCCGGGUAAGUGUACAUAGUCUGCAUGCCGCCGGGCGCCAUGCCUGCAGGUCGACUCUAGAAAACAUG,binding signal,[1],2.69 log2 enrichment (interaction score)
same,binding signal,[2],1.97 log2 enrichment (interaction score)
same,binding signal,[3],3.78 log2 enrichment (interaction score)
GGCUAGAACUAGUGGAUCCCCCGGCGCCCGGCGGCUCGAGCCCGGGUAAGUGUAAUUAGUCUGCAUGCCGCCGGGCGCCAUGCCUGCAGGUCGACUCUAGAAAACAUG,binding signal,[4],2.59 log2 enrichment (interaction score)
same,binding signal,[5],1.51 log2 enrichment (interaction score)
GGCUAGAACUAGUGGAUCCCCCGGCGCCCGGCGGCUCGAGCCCGGGUAAGUGUAAAUUGUCUGCAUGCCGCCGGGCGCCAUGCCUGCAGGUCGACUCUAGAAAACAUG,binding signal,[6],1.47 log2 enrichment (interaction score)
GGCUAGAACUAGUGGAUCCCCCGGCGCCCGGCGGCUCGAGCCCGGGUAAGUGUGAAUAGUCUGCAUGCCGCCGGGCGCCAUGCCUGCAGGUCGACUCUAGAAAACAUG,binding signal,[7],4.41 log2 enrichment (interaction score)
GGCUAGAACUAGUGGAUCCCCCGGCGCCCGGCGGCUCGAGCCCGGGUAAGUGUCAAUAGUCUGCAUGCCGCCGGGCGCCAUGCCUGCAGGUCGACUCUAGAAAACAUG,binding signal,[8],3.26 log2 enrichment (interaction score)
same,binding signal,[9],2.8 log2 enrichment (interaction score)
same,binding signal,[10],5.36 log2 enrichment (interaction score)
same,binding signal,[11],5.27 log2 enrichment (interaction score)
same,binding signal,[12],3.03 log2 enrichment (interaction score)
GGCUAGAACUAGUGGAUCCCCCGGCGCCCGGCGGCUCGAGCCCGGGUAAGUGUAAAAAGUCUGCAUGCCGCCGGGCGCCAUGCCUGCAGGUCGACUCUAGAAAACAUG,binding signal,[13],3.08 log2 enrichment (interaction score)
GGCUAGAACUAGUGGAUCCCCCGGCGCCCGGCGGCUCGAGCCCGGGUAAGUGUAAAUCGUCUGCAUGCCGCCGGGCGCCAUGCCUGCAGGUCGACUCUAGAAAACAUG,binding signal,[6],3.01 log2 enrichment (interaction score)
same,binding signal,[14],3.94 log2 enrichment (interaction score)
GGCUAGAACUAGUGGAUCCCCCGGCGCCCGGCGGCUCGAGCCCGGGUAAGUGUUAAUAGUCUGCAUGCCGCCGGGCGCCAUGCCUGCAGGUCGACUCUAGAAAACAUG,binding signal,[8],3.38 log2 enrichment (interaction score)
same,binding signal,[9],3.07 log2 enrichment (interaction score)
same,binding signal,[10],1.21 log2 enrichment (interaction score)
same,binding signal,[12],3.4 log2 enrichment (interaction score)
